Each structure is given as a SMILES string. The panel holds about 83,000 compounds, 20% with a hit somewhere; the sample as a whole holds those more often.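 Negative percent growth values reflect cell death: -40 means 40% of the cells present at the start died, and -100 means all died.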 A number with no mark means an inactive call. Activity calls are given as the source filed them. The calls were made as follows: active = growth percent below 10; inactive = the rest.

Some test systems named below: NCI-H23 lung; NCI-H226 lung; NCI-H322M lung; HOP-62 NSCLC; NCI-H460 lung; NCI-H522 lung; A549/ATCC NSCLC; 786-0 renal; COLO 205 colon.
Holding throughout (experiment): NCI-60 one-dose screen, 48 h (100 = growth as untreated, 0 = no growth, -100 = all killed)
Common to all, as to conditions: 10 µM unless noted

Take `O=C(Cn1nc(-c2ccccc2)ccc1=O)N/N=C/c1ccc(N2CCOCC2)cc1`: the growth with NCI-H23 lung was 100%; with NCI-H226 lung, 89.7%; with NCI-H322M lung, 106%; with HOP-62 NSCLC it was 96%; with NCI-H460 lung, 99.5%; with NCI-H522 lung, 89.4%. Further, the growth is 94.9% in the test with A549/ATCC NSCLC, 97.7% in the test with 786-0 renal and 113% in the test with COLO 205 colon.
For the compound `CCCSc1nc(Nc2ccc(S(N)(=O)=O)cc2)c(C#N)c(-c2cc(OC)c(OC)c(OC)c2)n1`, the growth with NCI-H23 lung is 43.4%; in the test on NCI-H226 lung it was 32.7%; with NCI-H322M lung it was 51.7%; with HOP-62 NSCLC it was 32.5%; with NCI-H460 lung, 16.5%; in the test on NCI-H522 lung, 18.2%. Besides, the growth in the test on A549/ATCC NSCLC is 17.9%; with 786-0 renal it was 41.5%; in the test on COLO 205 colon, 8.62% (active).
`C=C1CC[C@@H]2[C@]3(C)COC(c4cn[nH]c4-c4cccc(Br)c4)O[C@@H]3CC[C@@]2(C)[C@@H]1C/C=C1/C(=O)OCC1O` (stereo partly specified): the growth in the test on NCI-H23 lung is -94.5% (active); with NCI-H226 lung, -88.4% (active); with NCI-H322M lung, -0.559% (active); in the test with HOP-62 NSCLC, -58.3% (active); with NCI-H460 lung, -68.9% (active); in the test with NCI-H522 lung, -56% (active). In addition, the growth with A549/ATCC NSCLC was -17.4% (active); in the test with 786-0 renal, -95.5% (active); with COLO 205 colon, -58.3% (active).
For the compound `CN(C)c1nc(NCCNS(=O)(=O)c2ccc(C(=O)/C=C/c3ccc(Cl)cc3)cc2)nc(Nc2ccc(F)cc2)n1`, the growth with NCI-H23 lung was -38.6% (active); with NCI-H226 lung it was -53.3% (active); with NCI-H322M lung, 6.91% (active); in the test with HOP-62 NSCLC it was 15.4%; in the test on NCI-H460 lung, -67.9% (active); with NCI-H522 lung it was -87.4% (active). Further, the growth in the test on A549/ATCC NSCLC is -23.5% (active); with 786-0 renal, -86% (active); in the test with COLO 205 colon, -82.9% (active).
With `O=c1oc2ccccc2cc1-c1csc(N2N=C(c3ccccc3)CC2c2ccc(N3CCOCC3)cc2)n1` (stereo unspecified), the growth with NCI-H23 lung is 95.9%; in the test with NCI-H226 lung, 94.6%; in the test with NCI-H322M lung, 120%; in the test on HOP-62 NSCLC, 106%; with NCI-H460 lung, 107%; in the test with NCI-H522 lung, 101%. The growth in the test with A549/ATCC NSCLC is 114%; in the test on 786-0 renal it was 118%; in the test with COLO 205 colon, 118%.
Consider `COc1ccc(/C=C2\C(=N)N=C(SCc3nc4ccccc4[nH]3)NC2=O)cc1`, for which the growth in the test with NCI-H23 lung is 100%; in the test on NCI-H226 lung it was 98.1%; with NCI-H322M lung, 110%; in the test on HOP-62 NSCLC it was 105%; in the test on NCI-H460 lung it was 105%; in the test with NCI-H522 lung, 103%. Also, the values for the growth in the test on A549/ATCC NSCLC, in the test on 786-0 renal and in the test on COLO 205 colon were 112%, 114% and 122%, respectively.
Turning to `O=C1CCCc2cc(OCC(=O)N3CCCCC3)ccc2N1`, the growth is 105% in the test with NCI-H23 lung; 101% in the test with NCI-H226 lung; 116% with NCI-H322M lung; 105% in the test with HOP-62 NSCLC; 115% with NCI-H460 lung; 108% in the test with NCI-H522 lung. The values for the growth in the test on A549/ATCC NSCLC, in the test with 786-0 renal and in the test with COLO 205 colon were 113%, 116% and 117%, respectively.
For the compound `Clc1cccc(N/N=C/c2c[nH]c3ccc(Br)cc23)n1`, the growth with NCI-H23 lung is 39.8%; in the test with NCI-H226 lung it was 22.4%; in the test on NCI-H322M lung, 51.6%; in the test on HOP-62 NSCLC it was 54.1%; in the test on NCI-H460 lung, 12.9%; in the test on NCI-H522 lung, -27.8% (active). The growth with A549/ATCC NSCLC was 30.2%; with 786-0 renal, 13%; with COLO 205 colon it was 31.9%.
`O=C(/C=C/Nc1ccc2oc(=O)ccc2c1)c1cc2cc(Br)ccc2oc1=O`: the growth was 98.8% with NCI-H23 lung; 101% in the test with NCI-H226 lung; 104% in the test with NCI-H322M lung; 95.4% in the test on HOP-62 NSCLC; 114% with NCI-H460 lung; 101% in the test on NCI-H522 lung. For the same compound, the growth with A549/ATCC NSCLC is 101%; in the test with 786-0 renal it was 103%; with COLO 205 colon it was 131%.
As to `CN(C)CCn1c2ccccc2c2nc3cc(C(F)(F)F)ccc3nc21`, the growth in the test on NCI-H23 lung was 34.6%; in the test on NCI-H226 lung, 53.2%; with NCI-H322M lung it was 40.3%; with HOP-62 NSCLC it was 38.8%; in the test on NCI-H460 lung, 8.31% (active); in the test with NCI-H522 lung, 30.7%. The figures for the growth in the test on A549/ATCC NSCLC, in the test with 786-0 renal and with COLO 205 colon were 21.7%, 32.9% and 14%, respectively.
Regarding `COc1ccc(/C=C/c2nc3ccccc3c(=O)n2CC(=O)Nc2ccc(Cl)cc2)cc1`, the growth was 60.7% in the test on NCI-H23 lung; 30.4% in the test with NCI-H226 lung; 88.8% with NCI-H322M lung; 8.06% (active) in the test with HOP-62 NSCLC; 22.6% in the test on NCI-H460 lung; 64.1% in the test on NCI-H522 lung. Further, the growth is 23% in the test with A549/ATCC NSCLC, 27.5% in the test with 786-0 renal and 74.6% in the test with COLO 205 colon.
For `CN(C)c1nc(NCCNS(=O)(=O)c2ccc(C(=O)/C=C/c3ccc(C(F)(F)F)cc3)cc2)nc(Nc2ccc(F)cc2)n1`, the growth is -5.94% (active) with NCI-H23 lung; -48.9% (active) in the test on NCI-H226 lung; 27.7% in the test on NCI-H322M lung; 68.7% with HOP-62 NSCLC; -19.6% (active) with NCI-H460 lung; -79.7% (active) with NCI-H522 lung. Besides, the growth is 10.1% in the test on A549/ATCC NSCLC, -75.7% (active) with 786-0 renal and -47.5% (active) with COLO 205 colon.
As for `CC1CCCCN1CCCNC(=O)N/C(N)=N/c1nc2ccccc2s1` (stereo unspecified), the growth with NCI-H23 lung is 58.8%; in the test on NCI-H226 lung, 48.5%; in the test with NCI-H322M lung, 77%; with HOP-62 NSCLC, 59.6%; with NCI-H460 lung, 42.2%; with NCI-H522 lung it was 72.2%. Besides, the growth in the test on A549/ATCC NSCLC was 47.3%; in the test with 786-0 renal, 29.5%; with COLO 205 colon it was -58.6% (active).
Regarding `CC(=O)c1cc(C(=O)c2ccccc2)n2c1ccc1ccccc12`, the growth with NCI-H23 lung is 105%; with NCI-H226 lung, 94%; in the test on NCI-H322M lung, 94.3%; with HOP-62 NSCLC, 87.5%; with NCI-H460 lung, 111%; in the test on NCI-H522 lung, 97.4%. Besides, the growth is 108% in the test on A549/ATCC NSCLC, 98.7% in the test on 786-0 renal and 110% in the test with COLO 205 colon.

The values are drawn from PubChem BioAssay (NCI).
